# Compound activity as filed in PubChem.
# In the library only some 5.3% were active in any assay of this set; here they are far more common.
# PostGolgi yeast: growth inhibition of a yeast mutant, post-Golgi transport screen; inhibition, % at 10 µM; post-Golgi transport phenotypic cell assay; 98,000 tested, 0.9% active;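 further: yeast cells grown in 1536-well plates; yeast grown about 18 h at 30C before absorbance read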
# MT1-MMP txn act: activates MT1-MMP transcription; activation factor at 10 µM; 86,000 tested, 0.16% active; HT1080 MT1-MMP promoter luciferase reporter, luminescence, overnight; stronger effect = higher value; AID 750;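 active means activation factor of at least 2 for MT1-MMP transcription at 10 µM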
# Measles CPE: protection of cells from measles virus; Measles virus-infected cells, CPE protection, absorbance; protection (pct of control), % at 4 µM; 140,000 tested, 1.5% active; AID 841; in the data active means protection mostly above about 24%, no sharp cut-off; inactive means mostly below about 26%
# PostGolgi ctrl: inhibits growth of the yeast control strain; efflux-deficient yeast background strain, growth absorbance A615, 16 h; inhibition, % at 10 µM; 98,000 tested, 5% active; AID 738
# Active calls of the source: *; x = no result given. Unless noted, no stated cut-off is given here; in the data, active means inhibition above about 30%; inactive means the rest.
SMILES,PostGolgi yeast,MT1-MMP txn act,Measles CPE,PostGolgi ctrl
COc1ccccc1-c1nc2ccccc2nc1-c1ccccc1OC,x,x,12,x
O=C(C1CCCN(c2nnc(-n3cccc3)s2)C1)N1CCN(c2ccccc2)CC1 (configuration not stated),-1,1,7,41*
CC(C)Cn1c(N)c(C(=O)COC(=O)c2cc(C(F)(F)F)nc3c(C(F)(F)F)cccc23)c(=O)n(C)c1=O,x,1.1,2,x
CC(C)N1C(=O)/C(=C\c2nc3ccccc3c(=O)n2-c2ccccc2)c2ccccc21,x,x,5,x
Cc1ccc(C)c(S(=O)(=O)N2C(=S)NC(=O)C2CC(C)C)c1 (configuration not stated),-5,x,41*,10
O=C(CSc1ccc2ccccc2c1)Nc1ccncc1,103*,x,8,92*
CC1CCCN(CC(O)CN)C1 (configuration not stated),x,1.2,5,x
Cc1ccc(NC(=O)C2CCN(S(=O)(=O)c3c(C)noc3/C=C/c3ccco3)CC2)nc1,x,x,5,x
Cc1cccc(Sc2ccc([N+](=O)[O-])cc2[N+](=O)[O-])n1,x,x,39*,x
CCOc1ccc(-c2nc(-c3cccnc3)no2)cc1,x,0.7,34*,x
COc1ccc(CNC(=O)C(c2ccc(C)o2)N(Cc2cccs2)C(=O)Cc2cccs2)cc1 (configuration not stated),x,1.2,7,x
CCOP(=O)(OCC)C(O)c1cc(OC)c(OC)c(OC)c1 (configuration not stated),x,x,6,x
CSC1=NC(C)(C)CC2(C)Nc3ccccc3N12 (configuration not stated),x,x,18*,x
CC(C)(C)NC(=O)c1cc([N+](=O)[O-])ccc1N1CCCCC1,x,x,7,x
CCCCn1c(=O)[nH]c2ccccc21,-7,1,4,5
Cn1c(-c2ccccc2)cnc1SCC(=O)N1CCCCC1,x,x,18*,x
CSc1ncccc1C(=O)OCc1ccccc1F,-5,1.5,3,36*
Cc1cc(C)nc(N/C(=N\S(=O)(=O)Cc2ccccc2)Nc2ccccc2Br)n1,x,x,21,x
O=C1c2cnc3nc(SCc4ccccc4)nn3c2CC2c3ccccc3CCN12 (configuration not stated),68*,x,12,96*
CC(C)Cn1nc(NC(=O)C(C)(C)C)c2cc3ccccc3nc21,-4,1.2,14,5
O=C(Nc1ccc(Cl)cc1)c1ccc(-n2cccn2)c([N+](=O)[O-])c1,12,x,4,38*
CCN(CC)C(=S)Sc1c(-c2ccccc2)c2cc(Cl)ccc2[nH]c1=O,18,1.1,6,32*
CC(=O)Nc1cccc(OCC(O)Cn2cnc3ccccc32)c1 (configuration not stated),-5,1.1,19,1
O=C(O)C1C2CCC(O2)C1C(=O)NCCC1=CCCCC1 (configuration not stated),-2,1.2,1,30*
Cc1ccc(NC(=O)c2ccc(-c3nn(C)c(=O)c4ccccc34)cc2)c(C)c1,-4,1,10,41*
SMILES,PostGolgi yeast,MT1-MMP txn act,Measles CPE,PostGolgi ctrl
O=C(O)C1C2C=CC(C2)C1C(=O)N1CCOCC1 (configuration not stated),-10,1.1,30,53*
CCN1CCCC1CN=Cc1c(O)n(-c2ccccc2)c(=O)c2ccccc12 (configuration not stated),1,1.2,7,5
CCc1cc(C(=O)Nc2ccc(C)cc2Br)cs1,x,2*,15,x
CCSc1ncc(/C=N/Nc2ccccc2)n1C,6,x,6,18
CC(C)(C)c1ccc(S(=O)(=O)Nc2cccnc2)cc1,-3,1,2,30*
Cc1ccc2nc(-c3ccc(NC(=O)C4CCCO4)cc3)[nH]c2c1 (configuration not stated),-6,x,18,11
C=CCN(C(=O)CCC(=O)O)C1CC(=O)N(c2ccc(OCCC)cc2)C1=O (configuration not stated),-21,1.1,1,34*
Cn1c(SCC(=O)Nc2ncc(C(F)(F)F)cc2Cl)nnc1-c1ccc(Cl)cc1,x,x,7,x
CC(=O)NCCn1c(SCc2cc(F)ccc2F)nc2ccccc2c1=O,3,0.8,41*,3
CC(C)CC(=O)Nc1ccc(C(=O)Cn2nc(C(=O)O)c3ccccc3c2=O)cc1,16,x,31*,-6
O=S(=O)(Nc1nc(-c2sccc2Cl)cs1)c1cc(Cl)ccc1Cl,-2,x,8,35*
CC(C)=CC(=O)OCC(=O)Nc1ccc(F)cc1Cl,12,1.2,6,33*
COC(=O)c1c(C(=O)OC)c(-c2ccc(Cl)c(Cl)c2)n2c1CCC2,1,x,8,36*
CCCCN(CC)CCCNC(=O)c1cc2cc3ccc(OC)cc3nc2o1,7,1.1,4,46*
O=C(CSc1nc2ccccc2s1)Nc1ccc2c(c1)oc1ccccc12,x,x,26*,x
Oc1ccc(Br)cc1/C=N/n1cnc2ccccc21,3,1.9,-1,32*
COc1ccccc1NC(=O)NC(=O)N(C(C)C)S(C)(=O)=O,-7,1.1,1,11
Cc1ccc(NC(=S)N2CCC(c3nc4ccccc4s3)CC2)cc1C,14,x,29*,4
Cc1ccc(N2C(=O)[C@@H]3C(C(=O)CCN4C(=O)c5ccccc5C4=O)=NN[C@@H]3C2=O)cc1,x,x,8,x
Cc1csc(NC(=O)c2cccn2C)n1,-4,1.3,6,31*
CCSc1nnnn1-c1ccccc1,-3,1,12,-7
Cc1ccc(C2CN=NC23CCc2ccccc2C3=O)cc1 (configuration not stated),-6,1.2,24,15
CCOc1ccc2nc(NC(=O)CSc3nnnn3C3CCCCC3)sc2c1,16,1.3,28,42*
COc1ccc(N2CC(C(=O)Nc3ccccc3C(=O)NCc3ccco3)CC2=O)cc1 (configuration not stated),-1,1.2,35*,4
Cc1cccc(-c2cc3nc4c(c(N5CCC6(CC5)OCCO6)n3n2)CCCC4)c1,x,1.2,x,x
SMILES,PostGolgi yeast,MT1-MMP txn act,Measles CPE,PostGolgi ctrl
Cc1cccc(Nc2nc(N3CCCCC3)nc(N3CCCCC3)n2)c1,x,x,10,x
Nc1cc(=O)[nH]c(SCc2csc(-c3ccccc3)n2)n1,x,x,17,x
O=C(Nc1cccc(Cl)c1)N1CCN(C/C=C/c2ccccc2)CC1,40*,1.2,5,4
CCOC(=O)C1=C(C)N(CCCC(=O)NCc2ccc3c(c2)OCO3)C(=O)NC1c1ccc(Br)cc1 (configuration not stated),x,1.2,19,x
O=[N+]([O-])c1ccc(Cl)c(S(=O)(=O)N2CCCCCC2)c1,x,x,9,x
CCOC(=O)CSc1n[nH]c(NC(=O)c2ccccc2)n1,-3,x,53*,0
Cc1ccc(NC(=O)N(Cc2ccc3c(c2)OCO3)Cc2cc3cc4c(cc3[nH]c2=O)OCCO4)cc1,24,1.1,31,56*
O=C(CSc1nnnn1C1CCCCC1)Nc1nc2c(s1)CCCC2,18,1,8,12
COc1ccccc1NC(=O)N(Cc1ccco1)Cc1cc2cccc(C)c2[nH]c1=O,-3,1.2,7,37*
CCCNC(=O)c1ccc2nc(-c3ccccc3)c(-c3ccccc3)nc2c1,10,x,4,27
CCOC(=O)c1sc2nc3n(c(=O)c2c1C)CCCCC3,-5,1.5,6,30*
CCOc1ccc(C(=O)NC(=S)Nc2ccc(NC(=O)c3ccco3)c(C)c2)cc1[N+](=O)[O-],x,x,9,x
CCc1noc(C)c1C(=O)Nc1nc(-c2ccc(Cl)cc2Cl)cs1,x,x,18,x
c1ccc(-c2ccc(-c3cnc4n3CCCCC4)cc2)cc1,81*,1.5,12,5
CCOC(=O)CCc1c(C)nc(SCC(=O)O)c(C#N)c1C,-6,1,32*,19
